Measurements from PubChem BioAssay AID2783 (National Center for Advancing Translational Sciences (NCATS), 2010).
Inconclusive results are not listed. The call rests on the fitted dose curve; in most records, active means well fitted inhibition curve with a large enough effect in the polarisation, with a control signal flat (not every such curve was filed as active); inconclusive means small, poorly fitted or top-dose-only effect, or effect the other way, or a change in a side signal; inactive means no such curve, though single readings can be large or run the other way; the % refers to the polarisation.

Target: Menin (Homo sapiens) (UniProt O00255)
Sequence (O00255 whole entry, looked up): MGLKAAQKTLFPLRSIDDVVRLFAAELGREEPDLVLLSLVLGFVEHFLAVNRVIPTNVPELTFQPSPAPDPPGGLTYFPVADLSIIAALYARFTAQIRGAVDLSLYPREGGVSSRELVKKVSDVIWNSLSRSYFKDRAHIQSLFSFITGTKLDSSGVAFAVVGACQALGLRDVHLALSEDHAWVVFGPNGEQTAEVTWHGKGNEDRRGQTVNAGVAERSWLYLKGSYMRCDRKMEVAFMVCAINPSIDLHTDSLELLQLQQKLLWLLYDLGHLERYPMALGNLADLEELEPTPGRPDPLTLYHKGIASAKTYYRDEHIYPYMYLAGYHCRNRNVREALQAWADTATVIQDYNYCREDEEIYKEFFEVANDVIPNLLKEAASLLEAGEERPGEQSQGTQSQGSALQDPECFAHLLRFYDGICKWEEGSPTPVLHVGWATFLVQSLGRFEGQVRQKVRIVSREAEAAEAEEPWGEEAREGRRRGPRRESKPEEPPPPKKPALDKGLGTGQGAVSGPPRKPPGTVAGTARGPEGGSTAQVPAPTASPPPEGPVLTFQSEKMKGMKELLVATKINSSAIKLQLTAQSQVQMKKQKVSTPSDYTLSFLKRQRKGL
Assay: Confirmation of Inhibitors Targeting the Menin-MLL Interaction in MLL Related Leukemias: Competition With Fluorescein Labeled MLL-derived Peptide
Conditions: Fluorescence polarization, fluorescein-MLL peptide displacement from menin; series mostly up to 100 µM; activity change, negative = inhibition: at the top concentration
Text: qHTS Assay for Inhibitors Targeting the Menin-MLL Interaction in MLL Related Leukemias
NIH Chemical Genomics Center [NCGC]
NIH Molecular Libraries Probe Centers Network [MLPCN]
Assay Submitter (PI): Jolanta Grembecka, Tomasz Cierpicki, University of Virginia
Translocations of the MLL (Mixed Lineage Leukemia) gene are frequently found in human leukemias affecting both children and adults. Fusion of MLL to one of more than 60 genes results in generation of oncogenic proteins upregulating Hox genes, which are vital to blood cell development. Patients harboring fusion of the MLL gene suffer from aggressive leukemias and respond poorly to available therapies. All of the oncogenic fusion proteins have a preserved N-terminal fragment of MLL that has been identified to interact with menin. It has been recently discovered that association with menin is critical to the leukemogenic activity of the MLL fusion oncoproteins. Selective targeting of the menin-MLL interaction could provide an attractive therapeutic approach to develop novel drugs for MLL-related leukemias. Small molecules blocking the menin-MLL interaction should reverse the oncogenic potential of MLL fusion proteins.
We have developed and optimized a fluorescence polarization-based assay for the identification of Menin-MLL inhibitors. The assay was run employing two different MLL-derived peptides. The present assay uses a 12 amino acid peptide labeled with fluorescein at its N-terminus. This peptide consists of the menin high affinity binding motif from MLL and is potently bound by menin. Another peptide with a mutated sequence, labeled with Texas Red, was used in parallel as a less stringent screen for inhibitors.
The present assay was run to confirm the activity of hits from the primary screen.
The Menin protein, the MLL-wild type (w.t.) derived peptide (N-terminal 12 amino acids), the MLL-derived peptide labeled with Texas Red and the MLL-w.t. peptide labeled with Fluorescein were kindly supplied by laboratory of Dr. Jolanta Grembecka, University of Virginia. All protein and peptide solutions were stored in single use aliquots at -80C. The Eu3+ Cyrptate-conjugated mouse monoclonal antibody anti-6 Histidine (Eu3+-AB) and the Streptavidin-XL665 conjugate (XL665) were purchased from Cisbio International (Bedford, MA). All antibody and XL665 conjugate solution stocks were stored in single use aliquots at -20C. The Buffer components for all assays were purchased from Sigma-Aldrich (St. Louis, MO) and Invitrogen (Carlsbad, CA).
1. FP reaction buffer: 50 mM Tris-HCl pH 7.5, 50 mM NaCl, 1mM DTT.
Before use, 0.05% BSA is added.
2. Menin protein, MLL-w.t. labeled with fluorescein, MLL-mutant peptide labeled with texas red.
Stored in singe use aliquots at -80C.
3. MLL-w.t. unlabeled peptide as positive control: 10 uM final in FP buffer.
1. Prepare Menin at 200 nM, MLL-w.t.-fluorescein at 25 nM, and MLL-mutant-texas red at 50 nM mixture in FP buffer.
2. Prepare Menin at 200 nM, MLL-w.t.-fluorescein at 25 nM, MLL-mutant-texas red at 50 nM, and 10 uM MLL-w.t. unlabeled mixture in FP buffer.
3. Prepare MLL-w.t.-fluorescein at 25 nM and MLL-mutant-texas red at 50 nM mixture in FP buffer.
3. Dispense 4 ul per well of reagent in step 1 in columns 2, 4 - 48 in a black 1536 well plate, dispense 4 ul per well of reagents from steps 2 and 3 in columns 1 and 3 respectively. Incubate plate at ambient for 15 minutes.
4. Transfer 23 nl per well of compound to plate and incubate at ambient for 1 hr.
5. Read fluorescence polarization for each label using the PerkinElmer Envision.
Envision protocol for fluorescein: FITC FP Dual Enh Mirror, Excitation filter 480, Emission filter (1) P-pol 535, Emission filter (2) S-pol 535
Envision protocol for texas red: FP Dual Enh Mirror, Excitation filter 555, Emission filter (1) P-pol 632, Emission filter (2) S-pol 632
On the % scale 0 is the no-effect control and ±100 the full control effect.

Activity change, negative = inhibition, inactive:
Cc1[nH]nc(-c2ccc(OCc3cnn(-c4ccccc4)c3)c(C)c2O)c1Oc1ccccc1 -13.3%
CCCN1CCN(CC(O)COC(c2ccc(OC)cc2)c2ccc(OC)cc2)CC1 (stereo not given) 1.78%
COc1cccc(OC)c1NC(=O)CN1CCN(C)CC1 -13.1%
CCOc1ccccc1N(CC(=O)Nc1ccccc1C(=O)N1CCCC1)S(C)(=O)=O -16.7%
CCCn1c(C2CCCN2c2nc(C)cs2)nc2cc(Cl)c(Cl)cc21 (stereo not given) 5.5%
O=C(NC(=S)Nc1ccccc1)c1cc(-c2ccccc2)nc2ccccc12 -1.95% [at 288 µM]
CCCCCC1CCC(C(=O)NCCN2CCOCC2)CC1 (stereo not given) -20.4%
COc1ccc(CNC(=O)C(c2ccc(O)cc2)N(Cc2ccco2)C(=O)c2snc(C(N)=O)c2N)cc1 (stereo not given) -21.4%
O=C(CSc1nnc(-c2c[nH]c3ccccc23)o1)N1c2ccccc2CCc2ccccc21 -5.34%
O=C(O)c1ccccc1NS(=O)(=O)c1cccc(-n2sc3ccccc3c2=O)c1 5.28% [at 288 µM]
Cc1ccc(C#CC(C)(O)C(C)(C)C)cn1 (stereo not given) -0.647%
c1ccc2c(c1)nc(N1CCOCC1)c1c3ccccc3[nH]c21 -2.11% [at 288 µM]
CCOC(=O)c1sc(NC(=O)Nc2ccc(Cl)cc2)nc1C -9.44%
c1ccc2c(c1)NCC1CCCN21 (stereo not given) -3.78%
CCc1nnc(NC(=O)C2(C)COC(c3ccc(OC)cc3)OC2)s1 (stereo not given) -15.7%
CSC[C@@H]1NC(=S)N(c2ccc(C)cc2)C1=O 3.86%
CC(=O)c1ccc2c(c1)N(CCCN1CCC(CCO)CC1)c1ccccc1S2 -8.17% [at 50.1 µM]
N=c1oc2ccccc2cc1-c1nc(-c2ccc(Cl)cc2)cs1 5.5%
CCCn1c(=O)c(C(=O)Nc2ccccc2C(=O)OCC)c(O)c2ccccc21 -1.38% [at 288 µM]
CC(NC(=O)c1cnc2ccccc2n1)c1ccccc1 (stereo not given) -12.7% [at 288 µM]
COc1ccccc1/C=C/C(=O)NC(=S)Nc1ccc(S(=O)(=O)N(C)c2ccccc2)cc1 -15.9%
CCOC(=O)N1CCN(CC(=O)N2c3ccccc3Sc3ccccc32)CC1 8.87%
CCOc1ccc(CCNC(=O)C(C)N2C(=O)CC(C)(C)Sc3ccccc32)cc1 (stereo not given) -0.246%
CC(CC(=O)Nc1nc2ccccc2[nH]1)n1ccnc1 (stereo not given) -18.8%
COCC(=O)Nc1cccc2ccccc12 -12.3%
Cc1nn(-c2ccccc2)c2nc(N)c(C(N)=O)cc12 -7.72%
N#Cc1ccc(Cl)cc1NC(=O)CNCc1cccs1 -3.53%
CCN1C(=O)c2ccccc2S(=O)(=O)c2ccc(C(=O)NCCCN(CC(C)C)CC(C)C)cc21 -17.2%
O=C(NC(=S)N1CCCc2ccccc21)c1ccc([N+](=O)[O-])cc1 -11.5%
O=C(NC(=S)Nc1nc(-c2ccc(Br)cc2)cs1)c1cccnc1 -1.07%
COc1cc2c(cc1NC(=S)NC(=O)c1c(OC)cccc1OC)oc1ccccc12 -15%
CC(=O)N1c2ccccc2C2(O)N=C(C)SC12 (stereo not given) -1.79% [at 288 µM]
Cc1nc(N2CCN(C)CC2)c2c3c(sc2n1)CCCC3 -3.53%
Cc1cc(C)c2c(=O)cc(C(=O)NCc3ccccc3)oc2c1 2.6% [at 288 µM]
COc1ccc(NC(=O)NC2(C(=O)N3CCOCC3)CCCCC2)cc1 1.56%
CC(=O)c1cccc(NS(=O)(=O)c2ccc(N/C=C\C(=O)c3ccc(F)cc3)cc2)c1 -7.96%
COc1cc(O)c(C(=O)c2ccccc2)cc1O 4.39% [at 288 µM]
CCOC(=O)N1CCN(CCC(=O)c2ccc(Br)cc2)CC1 -16.1%
OC(c1ccccn1)(c1ccccn1)c1ccccn1 -4.63% [at 288 µM]
O=C(Nc1cccn(Cc2c(Cl)cccc2Cl)c1=O)c1c(Cl)cccc1Cl 15.9% [at 288 µM]
